About 83,000 compounds went through this panel and 20% of them were active in at least one assay; those are over-represented in the sample as a whole.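 Activity criterion: percent growth below 10, measured after cells in 96-well plates were exposed to a single compound concentration for 48 hours.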 A number with no mark means an inactive call. Activity calls are given as the source filed them.

The subject of the experiment is SK-MEL-5 melanoma. Briefly: NCI-60 one-dose screen, 48 h (100 = growth as untreated, 0 = no growth, -100 = all killed). The conditions noted are these: 10 µM unless noted.
Turning to `COC(=O)[C@@H](C)C[C@H](Cc1ccccc1)NC(=O)c1nc([C@@H](C[C@H](C(C)C)N(C)C(=O)[C@@H](NC(=O)[C@H]2CCCN2C)C(C)C)OC(C)=O)sc1C`, the growth is -20.7% (active).
Then `CCCCCSC1C2C(=O)C(Br)=CC13CCNc1c(O)c4c5c(c13)=[N+]2CCC=5C=N4` (configuration not stated), with -95.2% (active); and `CC1=C(CCCOC(=O)CN)C2=C(C)C3(CC3)[C@@](C)(O)C(=O)C2=C1`, with 92.2%; and `COC(=O)CC[C@H](Cc1ccccc1)NC(=O)c1csc([C@@H](C[C@H](C(C)C)N(C)C(=O)[C@@H](NC(=O)[C@H]2CCCCN2C)C(C)C)OC(C)=O)n1`, with -13.4% (active).
As for `COC(=O)CC12CC(NC(=O)c3csc([C@@H](C[C@H](C(C)C)N(C)C(=O)[C@@H](NC(=O)[C@H]4CCCCN4C)C(C)C)OC(C)=O)n3)(C1)C2`, the figure is -30.2% (active); as for `O=C1CNC(c2ccccc2)c2cc(Cl)ccc2N1` (configuration not stated), 101%; as for `CC1(C)N=C(N)N=C(N)N1c1cccc(CCCCc2ccc(Cl)c(S(=O)(=O)F)c2)c1`, 16.4%.
Then `CC(=O)O[C@H](C[C@H](C(C)C)N(C)C(=O)[C@@H](NC(=O)[C@H]1CCCCN1C)C(C)C)c1nc(C(=O)N[C@@H](Cc2ccccc2)C[C@H](C)C(=O)O)c(C(C)C)s1`, with -43.9% (active); and `COC(=O)[C@@H](C)C[C@H](Cc1ccccc1)NC(=O)c1csc(CC[C@H](C(C)C)N(C)C(=O)[C@@H](NC(=O)[C@H]2CCCCN2C)C(C)C)n1`, with -19.5% (active); and `CCOP(=O)(NC[C@H]1O[C@](O)(CO)[C@@H](O)[C@@H]1O)OCC`, with 96.5%.
Take `COc1cc([C@@H]2c3cc4c(cc3[C@H](OC(C)=O)[C@H]3COC(=O)[C@H]23)OCO4)cc(OC)c1OC`: the growth is -17.6% (active).
As for `COC(=O)[C@@H](C)C[C@H](Cc1cn(C)c2ccccc12)NC(=O)c1csc([C@@H](C[C@H](C(C)C)N(C)C(=O)[C@@H](NC(=O)[C@H]2CCCCN2C)C(C)C)OC(C)=O)n1`, the figure is -38.4% (active); as for `CCOC(=O)[C@@H](C)C[C@H](Cc1ccccc1)NC(=O)c1csc([C@@H](C[C@H](C(C)C)N(C)C(=O)[C@@H](NC(=O)[C@H]2CCCCN2C)C(C)(C)C)OC(C)=O)n1`, -46.2% (active); as for `CC1=C(CCCNS(C)(=O)=O)C2=C(C)C3(CC3)[C@@](C)(O)C(=O)C2=C1`, -89.8% (active).
Regarding `COC(=O)[C@@H](C)C[C@H](Cc1ccccc1)NC(=O)c1cccc([C@@H](C[C@H](C(C)C)N(C)C(=O)[C@@H](NC(=O)[C@H]2CCCCN2C)C(C)C)OC(C)=O)n1`, the growth was -50.6% (active).
Consider `CNC(=O)Oc1ccc(C(C)(C)C)cc1OC(=O)NC`, for which the growth is 98.9%.
Then `CC1(C)C(C(=O)c2cn(CCCCF)c3ccccc23)C1(C)C`, with 92.1%; and `CC(=O)O[C@H](C[C@H](C(C)C)N(C)C(=O)[C@@H](NC(=O)[C@H]1CCCCN1C)C(C)C)c1nc(C(=O)NC2CCC(C(=O)O)CC2)cs1` (some centres not stated), with 49.8%; and `CCCC[C@H](NC(=O)[C@H]1CCCN1C)C(=O)N(C)[C@H](C[C@@H](OC(C)=O)c1nc(C(=O)N[C@@H](Cc2ccccc2)C[C@H](C)C(=O)OCC)cs1)C(C)C`, with -25.1% (active).
As for `CCOC(=O)[C@@H](C)C[C@H](Cc1ccccc1)NC(=O)c1csc([C@@H](C[C@H](C(C)C)N(C)C(=O)CNC(=O)[C@H]2CCCCN2C)OC(C)=O)n1`, the growth is 13.5%.
Then `COc1ccc([As]=[As]c2ccc(OC)c(NCS(=O)(=O)O)c2)cc1NCS(=O)(=O)O` (configuration not stated), with 1.61% (active).
As for `CC1=C(CCCOC(=O)[C@H](N)CC(C)C)C2=C(C)C3(CC3)[C@@](C)(O)C(=O)C2=C1`, the figure is -67.6% (active); as for `O=[N+]([O-])c1cc(I)cc([N+](=O)[O-])c1`, 95.2%.
`CC(=O)OC[C@]1(C)C=C2C(=O)[C@](C)(O)C3(CC3)C(C)=C2[C@H]1OC(=O)N(C)CCN(C)C(=O)OC(C)(C)C`: the growth is -74.4% (active).
As for `CC[C@H](C)[C@H](NC(=O)[C@H]1CCCCN1C)C(=O)N(C)[C@H](CCc1nc(C(=O)N[C@@H](Cc2ccccc2)C[C@H](C)C(=O)OC)cs1)C(C)C`, the growth is -22.1% (active).
Then `COc1ccc(Nc2ccc([N+](=O)[O-])cc2[N+](=O)[O-])cc1CN(CCCl)CCCl`, with 57.2%; and `COC(=O)CCc1c[nH]c2ccc(N(CCCl)CCCl)cc12`, with 52%.
As for `Nc1c(F)cc(-c2nc3cc(F)ccc3[se]2)cc1F`, the figure is 56.1%; as for `COC(=O)[C@@]1(C)CC[C@]2(C)CC[C@]3(C)C4=CC=C5C(=CC(=O)C(O)=C5C)[C@]4(C)CC[C@@]3(C)[C@@H]2C1`, -97.1% (active).
Then `COC(=O)[C@@H](C)C[C@H](Cc1ccccc1)NC(=O)c1nc([C@@H](C[C@H](C(C)C)N(C)C(=O)[C@@H](NC(=O)[C@H]2CCCCN2C)C(C)C)OC(C)=O)sc1C`, with -39.2% (active); and `CC(=O)O[C@H](C[C@H](C(C)C)N(C)C(=O)[C@@H](NC(=O)[C@H]1CCCN1C)C(C)C)c1nc(C(=O)N[C@@H](Cc2ccccc2)C[C@H](C)C(=O)O)c(C)s1`, with -19.2% (active).
Regarding `CCOC(=O)[C@@H](C)C[C@H](Cc1ccccc1)NC(=O)c1csc([C@@H](C[C@H](C(C)C)N(C)C(=O)[C@H](CCC(C)C)NC(=O)[C@H]2CCCCN2C)OC(C)=O)n1`, the growth is -25.5% (active).
As to `COC(=O)C12CC(NC(=O)c3csc([C@@H](C[C@H](C(C)C)N(C)C(=O)[C@@H](NC(=O)[C@H]4CCCCN4C)C(C)C)OC(C)=O)n3)(C1)C2`, the growth is -38.8% (active).
`Clc1ccc2nnnn2n1`: the growth was 30.2%.
On to `CC[C@H](C)[C@H](NC(=O)[C@H]1CCCCN1C)C(=O)N(C)[C@H](C[C@@H](O)c1nc(C(=O)N[C@@H](Cc2ccccc2)C[C@H](C)C(=O)O)cs1)C(C)C`, for which the growth was 63.7%.
As for `N#C[S-].[Au+].c1ccc(CN2[CH-]N(Cc3ccccc3)C(c3ccccc3)=C2c2ccccc2)cc1`, the figure is -36.5% (active).
Then `CCCCCCCCCCCCNC(c1ccccc1)C(O)c1ccccc1` (configuration not stated), with 96.7%.

The values above are taken from PubChem BioAssay (NCI).
